High-throughput results: PubChem, The Scripps Research Institute Molecular Screening Center
Sampled rows, rich in hits. Any-hit rate of the full collection: about 3.5%.
GPR151 ag = activates the human receptor GPR151; activation, % at 11.2 µM; 650,000 tested, 1% active; PathHunter beta-arrestin GPR151 cells, luminescence; Q8TDV0; in the data active = activation above about 4.9%;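 also: 0% = median of compound wells and 100% = cells with positive control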
Target sequence (Q8TDV0 whole entry, looked up): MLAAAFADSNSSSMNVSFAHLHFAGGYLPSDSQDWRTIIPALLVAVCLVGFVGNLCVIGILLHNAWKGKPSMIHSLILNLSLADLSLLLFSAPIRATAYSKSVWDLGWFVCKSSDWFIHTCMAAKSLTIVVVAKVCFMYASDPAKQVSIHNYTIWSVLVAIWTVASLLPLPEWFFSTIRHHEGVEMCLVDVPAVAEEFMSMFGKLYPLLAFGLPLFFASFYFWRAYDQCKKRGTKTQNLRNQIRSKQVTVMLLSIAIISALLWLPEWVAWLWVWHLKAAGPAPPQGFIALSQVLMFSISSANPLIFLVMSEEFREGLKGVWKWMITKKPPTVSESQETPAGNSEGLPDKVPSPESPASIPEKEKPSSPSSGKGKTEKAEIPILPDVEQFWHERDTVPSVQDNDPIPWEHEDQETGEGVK
FBW7 act = activators of human E3 ligase FBW7; Q969H0; AlphaScreen FBW7–phospho-cyclin E peptide binding, activator screen; normalized activity (activation), % at 26.1 µM; 650,000 tested, 0.13% active; AID 1259310; in the data active = normalized activity above about 1.9%;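 also: purified mutant Fbw7 with reduced substrate affinity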
TEAD-YAP block = TEAD-YAP interaction inhibition | HEK-TIYL cells, TEAD-Gal4/YAP UAS-luciferase luminescence | inhibition, % at 9.12 µM | 640,000 tested, 1.4% active | AID 1259422; in the data active = inhibition above about 32%;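 also: 0% = median of test compound wells and 100% = reference inhibitor wells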
MITF primary = blocks human microphthalmia-associated transcription factor | O75030 | AlphaScreen MITF homodimerization, bead proximity signal | inhibition, % at 2.6 µM | 650,000 tested, 0.91% active | AID 1259374; in the data active = inhibition above about 50%;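 also: 0% = vehicle wells with protein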
GPR151 confirm = human GPR151 activation, confirmation screen. shares compounds with GPR151 ag. GPR151 PathHunter beta-arrestin cells, luminescence, 90 min; % of EA-reagent control over plate median. activation, % at 11.2 µM. 6,700 tested, under 10 active;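 active = mean percent activation across replicates above the confirmation screen cutoff of 4.91%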
GPR119 ag = activates human GPR119 in a GPR151 counter-screen | shares compounds with GPR151 ag | GPR119 PathHunter beta-arrestin cells, luminescence, 90 min; 0 = compound-well median, 100 = enzyme-acceptor control | activation, % at 11.2 µM | 6,700 tested, 0.3% active;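 active = mean percent activation in the counterscreen above 29.09%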;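 also: counterscreen on off-target GPR119 to flag nonselective hits from the GPR151 activator screen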
* marks the source's active call; other numbers are inactive results.

`CCOC(=O)c1c(C)n(C)c2ccc(OCC#N)cc12` gave GPR151 ag 7.1*, FBW7 act 0.0, TEAD-YAP block 10.7, MITF primary 13.8, GPR151 confirm 0.0 and GPR119 ag 0.5.
`O=C(NNS(=O)(=O)c1ccc2ccccc2c1)c1ccc(Br)cc1` gave GPR151 ag 0.9, FBW7 act 0.0, TEAD-YAP block -6.0 and MITF primary 3.7.
For CCCCOc1ccc(C(=O)Nc2sc(C)c(C)c2C#N)cc1 the results were GPR151 ag 8.3*, FBW7 act -0.1, TEAD-YAP block -5.5, MITF primary -2.3, GPR151 confirm -0.6 and GPR119 ag 8.1.
`CNS(=O)(=O)c1cccc(C(=O)OCC(=O)C(C)(C)C)c1` gave GPR151 ag 7.1*, FBW7 act -0.1, TEAD-YAP block -2.8, MITF primary -2.2, GPR151 confirm 0.1 and GPR119 ag 8.0.
Screening O=C(c1cccc(Nc2ccc3[nH]ncc3c2)n1)N1CCOCC1 returned GPR151 ag -0.2, FBW7 act -0.1, TEAD-YAP block 14.3 and MITF primary 46.6.
`N#C/C(=C\c1ccc(O)c(Br)c1)c1nc(-c2ccc3c(c2)OCO3)cs1` gave GPR151 ag -0.1, FBW7 act 0.1, TEAD-YAP block -10.6 and MITF primary 0.9.
Screening COc1cc(OC)cc(C(=O)NC2C3CC4CC(C3)CC2C4)c1 (stereo not given) returned GPR151 ag 11.9*, FBW7 act 0.0, TEAD-YAP block 3.1, MITF primary -1.0, GPR151 confirm -0.4 and GPR119 ag -7.6.
`COC(=O)C1=C(C(=O)OC)[C@@H]2N(C)c3ccc(OC)cc3[C@@]23C[C@@H](C(=O)OC)N(C(=O)c2ccco2)C3=N1` gave GPR151 ag 6.1*, FBW7 act 0.0, MITF primary 15.9, GPR151 confirm -0.1 and GPR119 ag -2.6.
Screening CC(C)CC(=O)Nc1ccc(Cl)c([N+](=O)[O-])c1 returned GPR151 ag 1.5, FBW7 act 0.1, TEAD-YAP block 4.0 and MITF primary 5.6.
`O=C(COc1ccc(Cl)cc1Cl)OCc1ccco1` gave GPR151 ag 6.5*, FBW7 act 0.0, TEAD-YAP block 18.6, MITF primary -7.2, GPR151 confirm -0.2 and GPR119 ag -0.9.
`CC(NC(=O)CN1CCN(c2cccc(Cl)c2)CC1)c1ccccc1` (stereo not given) gave GPR151 ag 0.2, FBW7 act 0.0, TEAD-YAP block 1.6 and MITF primary 0.2.
For Cc1n[nH]c(=O)nc1NCc1cccnc1 the results were GPR151 ag -0.9, FBW7 act 1.0, TEAD-YAP block 1.6 and MITF primary 25.6.
`CC(=O)Nc1ccnn1C1CCN(Cc2ccc(C3CCCCO3)s2)CC1` (stereo not given) gave GPR151 ag -0.1, FBW7 act -0.1, TEAD-YAP block -20.7 and MITF primary -12.5.
`CCC(=O)N1c2ccccc2C(=C2SC(C(=O)OC)=C(C(=O)OC)S2)C(=S)C1(C)C` gave GPR151 ag -1.2, FBW7 act -0.2, TEAD-YAP block 3.3 and MITF primary 24.3.
`CCn1c(N)c(C(=O)N2CCCCC2)sc1=S` gave GPR151 ag 5.4*, FBW7 act -0.2, TEAD-YAP block 0.2, MITF primary 9.7, GPR151 confirm -0.4 and GPR119 ag 0.0.
C=CCNC(=O)CN(c1ccccc1F)S(=O)(=O)c1ccc(C)cc1 was read as GPR151 ag 6.6*, FBW7 act 0.0, TEAD-YAP block -4.0, MITF primary -4.8, GPR151 confirm 0.4 and GPR119 ag 1.0.
For CC(=O)NCCNC(=O)c1ccc(-c2ccccc2)nc1NCCc1ccccn1 the results were GPR151 ag 5.1*, FBW7 act 0.0, TEAD-YAP block 11.9, MITF primary -10.4, GPR151 confirm -0.1 and GPR119 ag -2.8.
Screening O=C(Nc1ccc2c(c1)OCO2)c1cccc(Nc2ccc3ncccc3c2)n1 returned GPR151 ag 6.3*, FBW7 act 0.0, TEAD-YAP block -12.7, MITF primary 17.3, GPR151 confirm -0.6 and GPR119 ag -8.7.
